{"source": "PubChem BioAssay (EPA / NIEHS)", "note": "Activity calls are given as the source filed them. How the source made its calls: active means hit-call score of the fitted dose curve at least 0.9, where 1 is the maximum; inactive means score below 0.9."}
{"assay": "ATG_TA_CIS: Attagene CIS-FACTORIAL HepG2 Assay for human TA Basal Promoter (AID 2282964)", "settings": "HepG2 Attagene CIS-factorial TA basal promoter reporter; actives raise or lower the signal", "outline": "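Multiplexed mRNA reporter assay, HepG2, 24 h. Reporter cDNA amplified, 6-FAM primer-extended, HpaI-cut, CE-sized; DMSO = negative control and baseline.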"}
{"smiles": "C[Si](C)(C)O[Si](C)(C)C", "outcome": "inactive"}
{"smiles": "CCCN(CCC)S(=O)(=O)c1ccc(C(=O)O)cc1", "outcome": "inactive"}
{"smiles": "C=C1CC[C@H](O)C/C1=C/C=C1\\CCC[C@]2(C)[C@@H]([C@H](C)/C=C/[C@H](C)C(C)C)CC[C@@H]12", "outcome": "inactive"}
{"smiles": "CCC(C)S", "note": "(stereo not given)", "outcome": "inactive"}
{"smiles": "CCCCCCC(CO)CCCC", "note": "(stereo not given)", "outcome": "inactive"}
{"smiles": "CCN(CC)C(=O)N(CC)CC", "outcome": "inactive"}
{"smiles": "COC(=O)c1ccc([N+](=O)[O-])cc1", "outcome": "inactive"}
{"smiles": "c1ccc2[nH]cnc2c1", "outcome": "inactive"}
{"smiles": "CC(C)(N=C=O)c1cccc(C(C)(C)N=C=O)c1", "outcome": "inactive"}
{"smiles": "N#Cc1ccc(CC(=O)c2cccc(C(F)(F)F)c2)cc1", "outcome": "inactive"}
{"smiles": "O=[N+]([O-])c1cccc(Cl)c1", "outcome": "inactive"}
{"smiles": "CCCCC1(COC(=O)CCC(=O)O)C(=O)N(c2ccccc2)N(c2ccccc2)C1=O", "outcome": "inactive"}
{"smiles": "Nc1ccc2cc(S(=O)(=O)O)cc(O)c2c1N=Nc1ccccc1C(F)(F)F", "outcome": "inactive"}
{"smiles": "NC1CCCCC1N", "note": "(stereo not given)", "outcome": "inactive"}
{"smiles": "CC1C2CC(CC2C2CCCC(O)C2)C1(C)C", "note": "(stereo not given)", "outcome": "inactive"}
{"smiles": "CCCC(O)C(O)CO", "note": "(stereo not given)", "outcome": "inactive"}
{"smiles": "CC(C)CC(C)CC(O)CC(C)C", "note": "(stereo not given)", "outcome": "inactive"}
{"smiles": "Cc1ccc(S(N)(=O)=O)cc1", "outcome": "inactive"}
{"smiles": "CC(C)(CO)[C@@H](O)C(=O)NCCC(=O)O", "outcome": "inactive"}
{"smiles": "Cc1c(Cl)cccc1[N+](=O)[O-]", "outcome": "inactive"}
{"smiles": "CCCOC(=O)c1c(Cl)c(Cl)c(Cl)c(Cl)c1C(=O)OCCC", "outcome": "inactive"}
{"smiles": "CC(C)Nc1nc(N)nc(Cl)n1", "outcome": "inactive"}
{"smiles": "OCCCCC(O)CO", "note": "(stereo not given)", "outcome": "inactive"}
{"smiles": "CCOC(=O)C1OC1c1ccccc1", "note": "(stereo not given)", "outcome": "inactive"}
{"smiles": "CCOc1ccc(N=Nc2ccc(C=Cc3ccc(N=Nc4ccc(OCC)cc4)cc3S(=O)(=O)O)c(S(=O)(=O)O)c2)cc1", "outcome": "inactive"}
{"smiles": "CN(C)c1cccc(O)c1", "outcome": "inactive"}
{"smiles": "O=C(O)CCCCCCCCCCCC(=O)O", "outcome": "inactive"}
{"smiles": "N[C@@H](Cc1cc(I)c(Oc2cc(I)c(O)c(I)c2)c(I)c1)C(=O)O", "outcome": "inactive"}
{"smiles": "C[Si]1(C)O[Si](C)(C)O[Si](C)(C)O1", "outcome": "inactive"}
{"smiles": "COc1cc(Cl)c(OC)cc1N", "outcome": "inactive"}
{"smiles": "C=CCCC(=O)/C=C/C1C(C)=CCCC1(C)C", "note": "(stereo not given)", "outcome": "inactive"}
{"assay": "ATG_TCF_b_cat_CIS: Attagene CIS-FACTORIAL HepG2 Assay for human T-Cell-Factor with beta-catenin (TCF/b-cat) (AID 2282965)", "settings": "HepG2 TCF/beta-catenin cis-reporter transcription, actives raise or lower the signal", "outline": "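Endogenous transcription factor activity is captured through cis-promoter reporter constructs transiently introduced into human HepG2 liver cells. Induced reporter mRNA is measured after 24 h and fitted bidirectionally relative to DMSO.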"}
{"smiles": "C[Si](C)(C)O[Si](C)(C)C", "outcome": "inactive"}
{"smiles": "CCCN(CCC)S(=O)(=O)c1ccc(C(=O)O)cc1", "outcome": "inactive"}
{"smiles": "C=C1CC[C@H](O)C/C1=C/C=C1\\CCC[C@]2(C)[C@@H]([C@H](C)/C=C/[C@H](C)C(C)C)CC[C@@H]12", "outcome": "inactive"}
{"smiles": "CCC(C)S", "note": "(stereo not given)", "outcome": "inactive"}
{"smiles": "CCCCCCC(CO)CCCC", "note": "(stereo not given)", "outcome": "inactive"}
{"smiles": "COC(=O)c1ccc([N+](=O)[O-])cc1", "outcome": "inactive"}
{"smiles": "c1ccc2[nH]cnc2c1", "outcome": "inactive"}
{"smiles": "COC(=O)C=C(C)CCC=C(C)C", "outcome": "inactive"}
{"smiles": "N#Cc1ccc(CC(=O)c2cccc(C(F)(F)F)c2)cc1", "outcome": "inactive"}
{"smiles": "O=[N+]([O-])c1cccc(Cl)c1", "outcome": "inactive"}
{"smiles": "CCCCC1(COC(=O)CCC(=O)O)C(=O)N(c2ccccc2)N(c2ccccc2)C1=O", "outcome": "inactive"}
{"smiles": "Nc1ccc2cc(S(=O)(=O)O)cc(O)c2c1N=Nc1ccccc1C(F)(F)F", "outcome": "inactive"}
{"smiles": "NC1CCCCC1N", "note": "(stereo not given)", "outcome": "inactive"}
{"smiles": "CCC1(C)NC(=O)NC1=O", "note": "(stereo not given)", "outcome": "inactive"}
{"smiles": "CC1C2CC(CC2C2CCCC(O)C2)C1(C)C", "note": "(stereo not given)", "outcome": "inactive"}
{"smiles": "CCCC(O)C(O)CO", "note": "(stereo not given)", "outcome": "inactive"}
{"smiles": "CC(C)CC(C)CC(O)CC(C)C", "note": "(stereo not given)", "outcome": "inactive"}
{"smiles": "CCOC(=O)C(C#N)=C(c1ccccc1)c1ccccc1", "AC50": "26 µM (active)"}
{"smiles": "Cc1ccc(S(N)(=O)=O)cc1", "outcome": "inactive"}
{"smiles": "CC1(C)O[C@@H]2C[C@H]3[C@@H]4CCC5=CC(=O)C=C[C@]5(C)[C@@]4(F)[C@@H](O)C[C@]3(C)[C@]2(C(=O)CO)O1", "outcome": "inactive"}
{"smiles": "CC(C)(CO)[C@@H](O)C(=O)NCCC(=O)O", "outcome": "inactive"}
{"smiles": "Cc1c(Cl)cccc1[N+](=O)[O-]", "outcome": "inactive"}
{"smiles": "CC1(C)COCN1", "outcome": "inactive"}
{"smiles": "CCCOC(=O)c1c(Cl)c(Cl)c(Cl)c(Cl)c1C(=O)OCCC", "outcome": "inactive"}
{"smiles": "CC(C)Nc1nc(N)nc(Cl)n1", "outcome": "inactive"}
{"smiles": "Cc1cc(=O)oc2cc(N(C)C)ccc12", "outcome": "inactive"}
{"smiles": "CS(=O)(=O)OCCCCOS(C)(=O)=O", "outcome": "inactive"}
{"smiles": "CCOC(=O)C1OC1c1ccccc1", "note": "(stereo not given)", "AC50": "48 µM (active)"}
{"smiles": "CCOc1ccc(N=Nc2ccc(C=Cc3ccc(N=Nc4ccc(OCC)cc4)cc3S(=O)(=O)O)c(S(=O)(=O)O)c2)cc1", "outcome": "inactive"}
{"smiles": "N[C@@H](Cc1cc(I)c(Oc2cc(I)c(O)c(I)c2)c(I)c1)C(=O)O", "outcome": "inactive"}
{"smiles": "O=C(c1ccccc1)C(O)c1ccccc1", "note": "(stereo not given)", "outcome": "inactive"}
{"smiles": "C[Si]1(C)O[Si](C)(C)O[Si](C)(C)O1", "outcome": "inactive"}
{"smiles": "COc1cc(Cl)c(OC)cc1N", "outcome": "inactive"}
{"smiles": "C=CCCC(=O)/C=C/C1C(C)=CCCC1(C)C", "note": "(stereo not given)", "outcome": "inactive"}
{"assay": "ATG_TAL_CIS: Attagene CIS-FACTORIAL HepG2 Assay for human TAL Basal Promoter (AID 2282966);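 further: background control endpoint measuring basal TAL promoter reporter mRNA not a specific factor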", "settings": "HepG2 Attagene cis-factorial TAL promoter reporter; actives raise or lower the signal", "outline": "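HepG2 cells were transiently transfected with promoter-driven multiplexed reporter units and dosed for 24 h. Reporter mRNA was measured by RT-PCR with capillary electrophoresis fluorescence; bidirectional fits used DMSO as baseline, serving as a background control.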"}
{"smiles": "C[Si](C)(C)O[Si](C)(C)C", "outcome": "inactive"}
{"smiles": "CCCN(CCC)S(=O)(=O)c1ccc(C(=O)O)cc1", "outcome": "inactive"}
{"smiles": "C=C1CC[C@H](O)C/C1=C/C=C1\\CCC[C@]2(C)[C@@H]([C@H](C)/C=C/[C@H](C)C(C)C)CC[C@@H]12", "outcome": "inactive"}
{"smiles": "CCC(C)S", "note": "(stereo not given)", "outcome": "inactive"}
{"smiles": "CCCCCCC(CO)CCCC", "note": "(stereo not given)", "outcome": "inactive"}
{"smiles": "CCN(CC)C(=O)N(CC)CC", "outcome": "inactive"}
{"smiles": "COC(=O)c1ccc([N+](=O)[O-])cc1", "outcome": "inactive"}
{"smiles": "c1ccc2[nH]cnc2c1", "outcome": "inactive"}
{"smiles": "COC(=O)C=C(C)CCC=C(C)C", "outcome": "inactive"}
{"smiles": "CC(C)(N=C=O)c1cccc(C(C)(C)N=C=O)c1", "outcome": "inactive"}
{"smiles": "N#Cc1ccc(CC(=O)c2cccc(C(F)(F)F)c2)cc1", "outcome": "inactive"}
{"smiles": "O=[N+]([O-])c1cccc(Cl)c1", "outcome": "inactive"}
{"smiles": "CCCCC1(COC(=O)CCC(=O)O)C(=O)N(c2ccccc2)N(c2ccccc2)C1=O", "outcome": "inactive"}
{"smiles": "Nc1ccc2cc(S(=O)(=O)O)cc(O)c2c1N=Nc1ccccc1C(F)(F)F", "outcome": "inactive"}
{"smiles": "NC1CCCCC1N", "note": "(stereo not given)", "outcome": "inactive"}
{"smiles": "CCC1(C)NC(=O)NC1=O", "note": "(stereo not given)", "outcome": "inactive"}
{"smiles": "CC1C2CC(CC2C2CCCC(O)C2)C1(C)C", "note": "(stereo not given)", "outcome": "inactive"}
{"smiles": "CC(C)CC(C)CC(O)CC(C)C", "note": "(stereo not given)", "outcome": "inactive"}
{"smiles": "CCOC(=O)C(C#N)=C(c1ccccc1)c1ccccc1", "outcome": "inactive"}
{"smiles": "CC1(C)O[C@@H]2C[C@H]3[C@@H]4CCC5=CC(=O)C=C[C@]5(C)[C@@]4(F)[C@@H](O)C[C@]3(C)[C@]2(C(=O)CO)O1", "outcome": "inactive"}
{"smiles": "CC(C)(CO)[C@@H](O)C(=O)NCCC(=O)O", "outcome": "inactive"}
{"smiles": "Cc1c(Cl)cccc1[N+](=O)[O-]", "outcome": "inactive"}
{"smiles": "CC1(C)COCN1", "outcome": "inactive"}
{"smiles": "CCCOC(=O)c1c(Cl)c(Cl)c(Cl)c(Cl)c1C(=O)OCCC", "outcome": "inactive"}
{"smiles": "CC(C)Nc1nc(N)nc(Cl)n1", "outcome": "inactive"}
{"smiles": "OCCCCC(O)CO", "note": "(stereo not given)", "outcome": "inactive"}
{"smiles": "CS(=O)(=O)OCCCCOS(C)(=O)=O", "outcome": "inactive"}
{"smiles": "CCOC(=O)C1OC1c1ccccc1", "note": "(stereo not given)", "outcome": "inactive"}
{"smiles": "CCOc1ccc(N=Nc2ccc(C=Cc3ccc(N=Nc4ccc(OCC)cc4)cc3S(=O)(=O)O)c(S(=O)(=O)O)c2)cc1", "outcome": "inactive"}
{"smiles": "CN(C)c1cccc(O)c1", "outcome": "inactive"}
{"smiles": "O=C(O)CCCCCCCCCCCC(=O)O", "outcome": "inactive"}
{"smiles": "N[C@@H](Cc1cc(I)c(Oc2cc(I)c(O)c(I)c2)c(I)c1)C(=O)O", "outcome": "inactive"}
{"smiles": "O=C(c1ccccc1)C(O)c1ccccc1", "note": "(stereo not given)", "outcome": "inactive"}
{"smiles": "C[Si]1(C)O[Si](C)(C)O[Si](C)(C)O1", "outcome": "inactive"}
{"smiles": "C=CCCC(=O)/C=C/C1C(C)=CCCC1(C)C", "note": "(stereo not given)", "outcome": "inactive"}
